Results reported in PubChem BioAssay AID1159580 (chemical genetic matrix, 2015).
Among all 5,500 compounds or so, about 2,000 (36%) were called active. Inconclusive results (about 18%) are left out. Rule as the data show it: active = normalized growth mostly below about 0.91 (no sharp cut-off); inconclusive = no clear call, values can overlap the other calls; inactive = mostly above about 0.92. Some of the results follow.

Experiment: chemical genetic growth profiling, strain panel (AID 1159580);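 also: tested at 20 µM; growth read once vehicle control cultures reached saturation at 30 °C; 1 = growth at the plate median or of vehicle wells; lower values mean less growth of the strain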
Details: growth OD

Measured: normalized growth

N[C@@H](Cc1ccc(N(CCCl)CCCl)cc1)C(=O)O
inactive: S. cerevisiae deletion strains, locus YJR075W, strain HOC1, stronger effect = lower value 0.986 | S. cerevisiae deletion strains, locus YKL009W, strain mrt4, stronger effect = lower value 0.961 | S. cerevisiae deletion strains, locus YKL068W, stronger effect = lower value 0.971 | S. cerevisiae deletion strains, locus YKL085W, strain MDH1 (second series), stronger effect = lower value 0.991 | S. cerevisiae deletion strains, locus YKL085W, strain MDH1, stronger effect = lower value 0.991 | S. cerevisiae deletion strains, locus YKL160W, strain elf1, stronger effect = lower value 0.968 | S. cerevisiae deletion strains, locus YKL190W, strain CNB1, stronger effect = lower value 0.98 | S. cerevisiae deletion strains, locus YKR001C, strain vps1, stronger effect = lower value 0.961 | S. cerevisiae deletion strains, locus YKR026C, strain gcn3, stronger effect = lower value 0.979 | S. cerevisiae deletion strains, locus YKR091W, strain srl3, stronger effect = lower value 0.975 | S. cerevisiae deletion strains, locus YLL001W, strain dnm1, stronger effect = lower value 0.929 | S. cerevisiae deletion strains, locus YLL026W, stronger effect = lower value 0.989 | S. cerevisiae deletion strains, locus YLL041C, strain sdh2, stronger effect = lower value 0.982 | S. cerevisiae deletion strains, locus YLR027C, strain aat2, stronger effect = lower value 0.995 | S. cerevisiae deletion strains, locus YLR039C, strain RIC1, stronger effect = lower value 0.96 | S. cerevisiae deletion strains, locus YLR058C, strain SHM2, stronger effect = lower value 0.968 | S. cerevisiae deletion strains, locus YLR102C, strain apc9, stronger effect = lower value 0.981 | S. cerevisiae deletion strains, locus YLR113W, strain HOG1, stronger effect = lower value 1.03 | S. cerevisiae deletion strains, locus YLR221C, strain rsa3, stronger effect = lower value 0.958 | S. cerevisiae deletion strains, locus YLR258W, strain gsy2, stronger effect = lower value 0.983 | S. cerevisiae deletion strains, locus YLR262C, strain YPT6 (second series), stronger effect = lower value 0.979 | S. cerevisiae deletion strains, locus YLR262C, strain YPT6, stronger effect = lower value 0.898 | S. cerevisiae deletion strains, locus YLR268W, strain sec22, stronger effect = lower value 0.967 | S. cerevisiae deletion strains, locus YLR320W, strain mms22, stronger effect = lower value 0.97 | S. cerevisiae deletion strains, locus YLR330W, strain CHS5, stronger effect = lower value 0.986 | S. cerevisiae deletion strains, locus YLR342W, strain FKS1 (second series), stronger effect = lower value 0.983 | S. cerevisiae deletion strains, locus YLR342W, strain FKS1, stronger effect = lower value 0.978 | S. cerevisiae deletion strains, locus YLR357W, strain rsc2, stronger effect = lower value 0.954 | S. cerevisiae deletion strains, locus YLR370C, strain arc18, stronger effect = lower value 0.978 | S. cerevisiae deletion strains, locus YLR371W, strain rom2, stronger effect = lower value 0.978 | S. cerevisiae deletion strains, locus YLR384C, strain iki3, stronger effect = lower value 0.985 | S. cerevisiae deletion strains, locus YLR418C, strain cdc73, stronger effect = lower value 0.976 | S. cerevisiae deletion strains, locus YML016C, strain PPZ1, stronger effect = lower value 0.982 | S. cerevisiae deletion strains, locus YML032C, strain rad52, stronger effect = lower value 0.979 | S. cerevisiae deletion strains, locus YML120C, strain ndi1, stronger effect = lower value 0.952 | S. cerevisiae deletion strains, locus YML124C, strain tub3, stronger effect = lower value 0.987 | S. cerevisiae deletion strains, locus YMR058W, strain fet3, stronger effect = lower value 0.983 | S. cerevisiae deletion strains, locus YMR078C, strain ctf18, stronger effect = lower value 0.961 | S. cerevisiae deletion strains, locus YMR125W, strain sto1, stronger effect = lower value 0.97 | S. cerevisiae deletion strains, locus YMR129W, stronger effect = lower value 0.981 | S. cerevisiae deletion strains, locus YMR205C, strain PFK2, stronger effect = lower value 0.974 | S. cerevisiae deletion strains, locus YMR223W, strain ubp8, stronger effect = lower value 0.987 | S. cerevisiae deletion strains, locus YMR231W, strain pep5, stronger effect = lower value 0.987 | S. cerevisiae deletion strains, locus YMR263W, strain SAP30, stronger effect = lower value 0.982 | S. cerevisiae deletion strains, locus YMR307W, strain GAS1, stronger effect = lower value 0.915 | S. cerevisiae deletion strains, locus YNL067W, strain RPL9B, stronger effect = lower value 0.984 | S. cerevisiae deletion strains, locus YNL071W, strain lat1, stronger effect = lower value 0.932 | S. cerevisiae deletion strains, locus YNL128W, strain TEP1, stronger effect = lower value 0.982 | S. cerevisiae deletion strains, locus YNL153C, strain GIM3, stronger effect = lower value 0.976 | S. cerevisiae deletion strains, locus YNL183C, strain NPR1, stronger effect = lower value 0.966 | S. cerevisiae deletion strains, locus YNL209W, strain ssb2, stronger effect = lower value 0.983 | S. cerevisiae deletion strains, locus YNL233W, strain BNI4, stronger effect = lower value 0.994 | S. cerevisiae deletion strains, locus YNL248C, strain rpa49, stronger effect = lower value 0.978 | S. cerevisiae deletion strains, locus YNL250W, strain rad50, stronger effect = lower value 0.969 | S. cerevisiae deletion strains, locus YNL271C, strain bni1, stronger effect = lower value 0.979 | S. cerevisiae deletion strains, locus YNL298W, strain CLA4, stronger effect = lower value 0.979 | S. cerevisiae deletion strains, locus YNL307C, strain MCK1, stronger effect = lower value 0.985 | S. cerevisiae deletion strains, locus YNL322C, strain KRE1 (second series), stronger effect = lower value 0.989 | S. cerevisiae deletion strains, locus YNL322C, strain KRE1, stronger effect = lower value 0.982 | S. cerevisiae deletion strains, locus YNR049C, strain mso1, stronger effect = lower value 0.977 | S. cerevisiae deletion strains, locus YNR052C, strain pop2, stronger effect = lower value 0.974 | S. cerevisiae deletion strains, locus YOL006C, strain TOP1, stronger effect = lower value 0.954 | S. cerevisiae deletion strains, locus YOL012C, strain htz1 0.837 | S. cerevisiae deletion strains, locus YOL147C, strain pex11, stronger effect = lower value 0.986 | S. cerevisiae deletion strains, locus YOR001W, strain rrp6, stronger effect = lower value 0.988 | S. cerevisiae deletion strains, locus YOR061W, strain CKA2, stronger effect = lower value 0.962 | S. cerevisiae deletion strains, locus YOR069W, strain VPS5, stronger effect = lower value 0.998 | S. cerevisiae deletion strains, locus YOR070C, strain gyp1, stronger effect = lower value 0.979 | S. cerevisiae deletion strains, locus YOR080W, strain dia2, stronger effect = lower value 0.995 | S. cerevisiae deletion strains, locus YOR083W, strain WHI5, stronger effect = lower value 0.963 | S. cerevisiae deletion strains, locus YOR106W, strain vam3, stronger effect = lower value 0.996 | S. cerevisiae deletion strains, locus YOR136W, strain idh2, stronger effect = lower value 0.989 | S. cerevisiae deletion strains, locus YOR144C, strain elg1, stronger effect = lower value 0.99 | S. cerevisiae deletion strains, locus YOR184W, strain ser1, stronger effect = lower value 0.96 | S. cerevisiae deletion strains, locus YOR231W, strain MKK1, stronger effect = lower value 1.01 | S. cerevisiae deletion strains, locus YOR265W, strain rbl2, stronger effect = lower value 0.989 | S. cerevisiae deletion strains, locus YOR270C, strain vph1, stronger effect = lower value 0.981 | S. cerevisiae deletion strains, locus YOR290C, strain snf2, stronger effect = lower value 0.909 | S. cerevisiae deletion strains, locus YOR316C, strain cot1, stronger effect = lower value 0.97 | S. cerevisiae deletion strains, locus YPL051W, strain arl3, stronger effect = lower value 0.974 | S. cerevisiae deletion strains, locus YPL055C, strain LGE1, stronger effect = lower value 0.963 | S. cerevisiae deletion strains, locus YPL078C, strain atp4, stronger effect = lower value 0.974 | S. cerevisiae deletion strains, locus YPL106C, strain sse1, stronger effect = lower value 0.976 | S. cerevisiae deletion strains, locus YPL240C, strain hsp82, stronger effect = lower value 0.989 | S. cerevisiae deletion strains, locus YPL241C, strain CIN2, stronger effect = lower value 1.04 | S. cerevisiae deletion strains, locus YPL256C, strain CLN2, stronger effect = lower value 1.02 | S. cerevisiae deletion strains, locus YPR119W, strain clb2, stronger effect = lower value 0.991 | S. cerevisiae deletion strains, locus YPR141C, strain kar3, stronger effect = lower value 0.961 | S. cerevisiae deletion strains, locus YPR163C, strain tif3, stronger effect = lower value 0.984 | S. cerevisiae deletion strains, locus YPR167C, strain met16, stronger effect = lower value 0.972 | S. cerevisiae deletion strains, strain wtn01, stronger effect = lower value 0.982 | S. cerevisiae strains, strain wild type, stronger effect = lower value 0.983
